# Bioassay records deposited in PubChem by Sanford-Burnham Center for Chemical Genomics.
# Sampled rows, rich in hits. Any-hit rate of the full collection: about 4%.
# KKLEB cytotox – cytotoxicity in KKLEB CF airway cells, primary screen, cytotoxicity control for CF NF-kB inhibitor project, cell-based, uHTS, fluorescence assay plates. KKLEB CF airway cells viability, ATPlite luminescence, overnight; active compounds read low; cells stimulated with P. aeruginosa culture filtrate. activity change (cytotoxicity), % at 5 µM. 360,000 tested, 0.36% active;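 active = corrected activity change at or below -50% at 5 µM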
# CF NFkB inh – inhibitors of PAF-induced NF-kB signaling, primary screen, cell-based, GFP fluorescence, uHTS; KKLEB NF-kB-GFP reporter, GFP fluorescence overnight; inhibition, % at 5 µM; 360,000 tested, 0.86% active; AID 588850, 2011;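 active = at least 50% inhibition at 5 µM, scaled per plate between neutral and stimulator controls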;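 note: PAF is a Pseudomonas aeruginosa culture filtrate used as stimulus; plate controls were PAF-stimulated DMSO wells for no effect and unstimulated DMSO wells for full effect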
# TWEAK Fn14 block – inhibitors of TWEAK-Fn14 signaling, primary screen, luciferase reporter cells, uHTS; inhibition, % at 10 µM; AID 1159606, 2016; 360,000 tested, 2% active; TWEAK-stimulated Fn14 reporter cells, luciferase luminescence, 8 h; in the data active = inhibition above about 50%
# Peg3 prom inh – Peg3 promoter-driven luciferase inhibitors, primary screen, cell-based, HeLa, luciferase luminescence; HeLa PEG-Prom luciferase reporter, overnight; inhibition, % at 20 µM; AID 588405, 2011; 360,000 tested, 1.7% active;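 active = inhibition of at least 50% at 20 µM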
# HIF-2a block – HIF-2a reporter inhibitors, primary screen, luminescence, 786-0 RCC cells; 786-0 RCC cells HIF-2a reporter, luciferase luminescence, overnight; inhibition, % at 18.8 µM; 360,000 tested, 0.72% active; AID 624352, 2012;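 active = inhibition of the luminescence signal of 40% or more relative to plate controls, in a single-dose primary screen at 18.75 µM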
# TROY signal inh – inhibitors of TROY-driven NF-kB signaling, primary screen, Q293 LMP1-TROYcd cells, NF-kB luciferase, uHTS. Q293 LMP1-TROYcd NF-kB luciferase reporter, 4 h. inhibition, % at 10 µM. 360,000 tested, 0.98% active;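 active = compounds whose plate-normalised and pattern-corrected inhibition of the luciferase reporter signal at the single screening dose is 50% or more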
# Mdm2-MdmX confirm – retested Mdm2-MdmX interaction blockers, confirmation, cell-based, luminescence, single concentration, set 2 | SaOS-2 split-luciferase Mdm2/MdmX complementation | inhibition, % at 8 µM | 740 tested, 99% active | shares compounds with HIF-2a block;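 active = mean inhibition of the luminescence signal across two replicates at or above 26 percent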
# Target sequence (O15151 whole entry, looked up): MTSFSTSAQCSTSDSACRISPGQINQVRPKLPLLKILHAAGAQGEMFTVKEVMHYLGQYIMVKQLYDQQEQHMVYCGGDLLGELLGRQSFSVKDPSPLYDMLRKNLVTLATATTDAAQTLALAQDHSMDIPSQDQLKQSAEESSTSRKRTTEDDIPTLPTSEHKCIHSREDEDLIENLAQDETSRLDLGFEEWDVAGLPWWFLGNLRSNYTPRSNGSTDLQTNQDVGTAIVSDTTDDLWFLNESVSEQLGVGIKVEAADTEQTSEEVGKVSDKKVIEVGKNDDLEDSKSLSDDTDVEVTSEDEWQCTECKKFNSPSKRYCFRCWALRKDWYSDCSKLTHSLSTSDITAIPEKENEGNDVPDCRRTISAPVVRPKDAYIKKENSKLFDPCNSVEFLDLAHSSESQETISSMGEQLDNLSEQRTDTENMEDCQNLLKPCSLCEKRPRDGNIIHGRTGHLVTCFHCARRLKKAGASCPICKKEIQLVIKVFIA
# Target sequence (Q00987 whole entry, looked up): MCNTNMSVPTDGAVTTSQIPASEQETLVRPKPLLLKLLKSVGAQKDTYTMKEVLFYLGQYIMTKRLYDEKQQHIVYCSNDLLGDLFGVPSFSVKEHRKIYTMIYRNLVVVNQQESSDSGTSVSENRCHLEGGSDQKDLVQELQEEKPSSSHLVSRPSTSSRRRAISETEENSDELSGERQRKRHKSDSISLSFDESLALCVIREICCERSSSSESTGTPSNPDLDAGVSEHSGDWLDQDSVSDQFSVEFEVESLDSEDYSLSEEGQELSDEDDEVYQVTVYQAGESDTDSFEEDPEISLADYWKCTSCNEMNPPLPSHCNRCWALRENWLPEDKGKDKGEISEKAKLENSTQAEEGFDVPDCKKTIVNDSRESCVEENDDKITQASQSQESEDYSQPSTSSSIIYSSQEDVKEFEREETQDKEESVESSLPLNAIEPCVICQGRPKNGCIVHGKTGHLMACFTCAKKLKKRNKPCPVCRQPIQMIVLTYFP
# HIF-2a inh conf – HIF-2a reporter inhibitor retest, confirmation, luminescence, 786-0 RCC cells | shares compounds with HIF-2a block | HIF-2a luciferase reporter luminescence, overnight | inhibition, % at 18.8 µM | 1,800 tested, 56% active;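 active = mean inhibition across four replicates of at least 40 percent at the single tested concentration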
# HIF-1a cs – HIF-1a luciferase reporter signal reduction – MiaPaCa-2 cells, single concentration, counter-screen for HIF-2a inhibitor project, confirmation | shares compounds with HIF-2a block | MiaPaCa-2 HIF-1a luciferase reporter, desferoxamine, overnight | inhibition, % at 18.8 µM | 1,800 tested, 72% active;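 active = mean inhibition of the reporter signal across four replicates at the single tested dose of 50% or more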
# Starred values were filed as active, the others as inactive; . = no result shown.
SMILES,KKLEB cytotox,CF NFkB inh,TWEAK Fn14 block,Peg3 prom inh,HIF-2a block,TROY signal inh,HIF-2a inh conf,HIF-1a cs,others
CN(C)Cc1c(C(C)(C)O)[nH]c2ccc(C(F)(F)F)cc12,5.5,11.4,-14.8,-24.4,6.7,-3.7,.,.,
COc1cccc(C(=O)/C=C/c2ccc(OCC#N)c(OC)c2)c1,-28.5,11.9,83.8*,106.8*,84.8*,0.7,41.6*,105.3*,
O=S1(=O)Nc2c(ccc3cccnc23)-c2ccccc21,12.0,52.3*,105.2*,110.6*,17.7,71.0*,.,.,Mdm2-MdmX confirm=103.0*
O=C(NCc1cccnc1)/C(=C\c1ccc(-c2ccc(Br)cc2)o1)S(=O)(=O)c1ccccc1,-55.5*,86.1*,99.9*,106.7*,92.7*,83.4*,97.9*,106.0*,Mdm2-MdmX confirm=103.2*
COc1cccc(NC(=S)N(CCCN2CCCC2)Cc2cccn2Cc2ccc(Cl)cc2)c1,-3.1,15.8,-19.2,-0.1,-20.8,0.2,.,.,
CCc1nc2ccc(C(=O)NCCc3ccccn3)cn2c1N(CC)Cc1cccc(Br)c1,-15.3,9.1,5.3,27.3,14.7,9.7,.,.,
Cc1ccc(COc2ccc(-c3nnco3)cc2)cc1,6.2,-7.1,-8.3,-385.7,-355.5,-23.4,.,.,
Fc1ccc(/C=C2\CCCC3=C2Nc2ncnn2C3c2ccc(F)cc2)cc1 (centres undefined),-44.4,79.6*,34.6,91.3*,86.1*,-49.7,15.9,66.0*,
COCCNC(=O)C1(C)CCCN(C(=O)c2c(-c3ccccc3)noc2C)C1 (centres undefined),15.1,-2.9,0.5,2.7,16.9,-7.3,.,.,
Cc1ccc(Oc2c(C(N)=O)cc([N+](=O)[O-])cc2[N+](=O)[O-])cc1,-94.8*,84.9*,41.0,105.9*,94.3*,-1.2,73.9*,102.0*,Mdm2-MdmX confirm=102.5*
CCCCNc1c(-c2ccc(SC3CCCCC3)c(OC)c2)nc2ccc(C)cn12,-10.5,17.2,5.7,24.2,-24.6,4.4,.,.,
FC(F)(F)c1nc2ccccc2n2c(-c3ccc(Cl)cc3)nnc12,-55.5*,75.8*,15.3,51.0*,46.3*,-71.2,25.1,86.3*,
COc1ccc(NC(=O)C(c2cccc3ccccc23)n2c(=O)c(-c3ccco3)nc3ccccc32)cc1 (centres undefined),.,.,.,.,11.8,.,.,.,
COc1ccc(OCc2cc(C(=O)N(C)C3CCOC3)no2)c(Cl)c1 (centres undefined),-14.7,16.2,-17.7,28.3,-88.5,-57.9,.,.,
O=C(NCc1cccnc1)/C(=C/c1ccc(-c2ccc(Cl)cc2)o1)S(=O)(=O)c1ccccc1,-54.4*,72.6*,100.3*,100.8*,90.4*,75.8*,98.7*,103.7*,Mdm2-MdmX confirm=102.2*
O=c1cnnc(Nc2ccc(F)cc2)[nH]1,-7.2,-13.0,9.6,-4.2,7.6,1.5,.,.,
NC1=NC[C@H](c2ccccc2)N1CC1CCCCC1,-13.5,3.7,9.4,-8.5,4.7,6.5,.,.,
COc1ccc(/C=C/C(=O)C23CC4CC(CC(C4)C2)C3)cc1CN1CCOCC1,-5.6,13.4,26.4,48.4,43.7*,8.4,2.5,42.1,
O=C1c2ccc(Cl)cc2S(=O)(=O)c2cccc(C(=O)N3CCC(Cc4ccccc4)CC3)c21,-29.1,17.0,-55.7,90.8*,50.0*,65.4*,13.5,105.3*,
CSc1nc(C2CC2)cc(-c2cccs2)c1C#N,-62.8*,93.7*,9.4,56.9*,51.1*,-69.3,35.4,32.4,
CCCCCCn1c(=O)n2n(c1=O)[C@@H]1CN(S(=O)(=O)c3ccc(C)cc3)C[C@]1(O)[C@@H](OC(=O)Nc1c(C)noc1C)C2,2.2,12.0,-4.2,-7.0,15.6,8.8,.,.,
CN(C)c1ncnc2c1ccn2C1OC(CO)C(O)C1O (centres undefined),-63.0*,36.5,-15.3,7.6,43.7*,-57.8,34.4,27.1,
O=C(O)c1cccc(C(=O)Nc2cccc(NC(=O)C3CCCO3)c2)c1 (centres undefined),0.6,-5.2,9.3,37.6,48.5*,0.0,47.8*,-31.8,
C/C(=N\NC(=O)C1COc2ccccc2O1)c1ccc(C)o1 (centres undefined),-4.5,4.3,2.7,1.7,-7.2,1.0,.,.,
O=C(c1ccccc1)c1c2c(cc3sc4ccccc4[n+]13)-c1cccc3cccc-2c13,-36.0,-29.0,60.0*,100.9*,77.5*,39.7,56.5*,98.2*,
SMILES,KKLEB cytotox,CF NFkB inh,TWEAK Fn14 block,Peg3 prom inh,HIF-2a block,TROY signal inh,HIF-2a inh conf,HIF-1a cs,others
O=C(Nc1ccc2oc(-c3ccccc3)nc2c1)C1CCCO1 (centres undefined),4.9,-20.1,3.4,-285.1,-241.0,-98.7,.,.,
Nc1[nH]n2c(=O)cc(-c3ccccc3)nc2c1N=Nc1ccc(S(N)(=O)=O)cc1,-6.7,-2.2,-1.3,11.1,9.6,-19.8,.,.,
Cc1ccc(/C=C/C(=O)c2ccc([N+](=O)[O-])o2)cc1,.,.,.,.,.,.,.,.,Mdm2-MdmX confirm=103.2*
CC1(C)CC[C@]2(C(=O)O)CC[C@]3(C)C(=CC[C@@H]4[C@@]5(C)CC[C@H](O[C@@H]6O[C@H](C(=O)O)[C@@H](O)[C@H](O[C@@H]7OC[C@H](O)[C@H](O)[C@H]7O)[C@H]6O)C(C)(C)[C@@H]5CC[C@]43C)[C@@H]2C1,-95.0*,88.2*,-76.9,58.9*,54.7*,86.8*,94.5*,52.2*,
O=C1OC(c2ccccc2)(c2ccc3cc(O)ccc3c2)c2ccccc21 (centres undefined),-18.6,-1.1,60.1*,78.8*,40.4*,28.5,19.2,98.0*,
CCN(CC)C(=O)C(=O)c1cn(CC(=O)N2CCc3ccccc3C2)c2ccccc12,3.2,-18.6,-1.0,16.5,10.4,9.4,.,.,
CCOC(=O)COc1ccc(S(=O)(=O)NCCC2=CCCCC2)cc1,0.4,10.0,12.4,11.1,54.1*,5.8,7.3,-0.6,
COc1cccc(/C=N/Nc2nc3ccccc3n3cnnc23)c1,-14.0,9.5,-6.7,38.3,-15.7,-47.4,.,.,
O=c1c(-c2ccco2)nc2ccccc2n1C(c1ccccc1)c1nc2ccccc2[nH]1 (centres undefined),.,.,.,.,-171.9,.,.,.,
O=[N+]([O-])c1c(Nc2ccccc2O)cc(N2CCOCC2)c2nonc12,-13.8,-4.9,-29.5,23.8,50.8*,3.7,22.5,71.6*,
O=c1nc(Nc2ccccc2)oc2ccccc12,-3.9,1.2,-16.7,-247.7,-246.4,-64.1,.,.,
